PubChem BioAssay (NCI)
Compounds without any hit were thinned out: in the full panel of roughly 79,000, 15% have a hit. Calls of active or inactive are those of the source. Rule as the data show it: active = growth inhibition above about 70%; inactive = the rest.

Key:
[1] = NCI Yeast Anticancer Drug Screen. Data for the rad52 strain (AID 147);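 also: 0% = growth of vehicle-treated control cultures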; conditions: S. cerevisiae rad52 mutant growth inhibition, active compounds read high
Outline: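 Genetically altered yeast (DNA damage repair defect) treated with compound; inhibition calculated relative to vehicle.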

[2] = NCI Yeast Anticancer Drug Screen. Data for the wt1 strain (AID 149);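 also: 0% = growth of vehicle-treated wt1 cultures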; conditions: S. cerevisiae wt1 strain (SPY 50644) growth inhibition, active compounds read high
Outline: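 Yeast wt1 strain exposed to compounds; growth inhibition measured relative to vehicle-treated controls.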

[3] = NCI Yeast Anticancer Drug Screen. Data for the rad50EPP+ strain (AID 151);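 also: 0% = growth of vehicle-treated control cultures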; conditions: S. cerevisiae rad50 mutant strain, active compounds read high
Outline: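 Strain rad50EPP+; compound exposure; % growth inhibition vs vehicle.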

[4] = NCI Yeast Anticancer Drug Screen. Data for the mgt1 strain (AID 153); conditions: S. cerevisiae mgt1 mutant growth inhibition, active compounds read high
Outline: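 Read-out: yeast growth inhibition vs vehicle control. Strain mgt1, drawn from a panel altered in DNA damage repair or cell cycle control.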

[5] = NCI Yeast Anticancer Drug Screen. Data for the rad50 strain (AID 155);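 also: 0% = growth of vehicle-only cultures of the same strain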; conditions: S. cerevisiae rad50 strain growth inhibition, active compounds read high
Outline: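 Yeast carrying a defined DNA repair defect were exposed to test compounds, and growth was compared with vehicle-treated controls to give percent inhibition.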

[6] = NCI Yeast Anticancer Drug Screen. Data for the mec2-1 strain (AID 157); conditions: S. cerevisiae mec2-1 strain, active compounds read high
Outline: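 Cells of the genetically defined mec2-1 yeast strain are incubated with test compound. Inhibition of growth is calculated against vehicle-treated controls.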

[7] = NCI Yeast Anticancer Drug Screen. Data for the rad14 strain (AID 159);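 also: 0% = growth of vehicle-treated control cultures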; conditions: S. cerevisiae rad14 strain growth inhibition, active compounds read high
Outline: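 Yeast cells carrying a defined DNA-repair defect were exposed to compounds, and growth inhibition was calculated relative to vehicle-treated control cultures.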

[8] = NCI Yeast Anticancer Drug Screen. Data for the sgs1 mgt1 strain (AID 161);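 also: 0% = growth of cultures given vehicle only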; conditions: S. cerevisiae sgs1 mgt1 strain, active compounds read high
Outline: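 Test agents were incubated with a DNA-repair-mutant yeast strain. Growth was then read and compared against vehicle-treated controls.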

[9] = NCI Yeast Anticancer Drug Screen. Data for the CLN2oe strain (AID 163);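 also: 0% = growth of vehicle-only control cultures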; conditions: S. cerevisiae CLN2oe strain, active compounds read high
Outline: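 Strain altered in cell-cycle control, incubated with compound; growth compared to solvent-treated controls.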

[10] = NCI Yeast Anticancer Drug Screen. Data for the bub3 strain (AID 167); conditions: S. cerevisiae bub3 mutant strain, active compounds read high
Outline: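 Compounds were applied to a genetically altered yeast strain carrying a cell-cycle control defect. Growth inhibition was scored against vehicle-treated controls.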

[11] = NCI Yeast Anticancer Drug Screen. Data for the wt2 strain (AID 169);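 also: 0% = growth of vehicle-treated yeast cultures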; conditions: S. cerevisiae wt2 strain growth inhibition, active compounds read high
Outline: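 Steps: yeast strain treated with compound; growth recorded; inhibition calculated relative to cultures given vehicle alone.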

[12] = NCI Yeast Anticancer Drug Screen. Data for the mlh1 strain (AID 171);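 also: 0% = growth of vehicle-treated control cultures of the same strain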; conditions: S. cerevisiae mlh1 strain growth inhibition, active compounds read high
Outline: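 Yeast screen: mutant strain plus compound, growth scored against vehicle control wells.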

[13] = NCI Yeast Anticancer Drug Screen. Data for the sgs1 strain (AID 173);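 also: 0% = growth of vehicle-only control cultures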; conditions: S. cerevisiae sgs1 mutant, active compounds read high
Outline: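 Inhibition of yeast growth served as the measure. The mutant strain was treated with each compound, and growth was normalised to cultures receiving vehicle alone.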

[14] = NCI Yeast Anticancer Drug Screen. Data for the mlh1 rad18 strain (AID 175); conditions: S. cerevisiae mlh1 rad18 strain growth inhibition, active compounds read high
Outline: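 Compound-treated yeast growth, normalised to vehicle controls. Strain bears defined DNA repair mutations.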

[15] = NCI Yeast Anticancer Drug Screen. Data for the rad18 strain (AID 177); conditions: S. cerevisiae rad18 mutant growth inhibition, active compounds read high
Outline: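 Inhibition values reflect reduced yeast growth compared with vehicle-treated controls, using a strain engineered with a DNA damage repair defect.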

[16] = NCI Yeast Anticancer Drug Screen. Data for the cln2 rad14 strain (AID 165);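 also: 0% = growth equal to vehicle treated cultures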; conditions: S. cerevisiae cln2 rad14 strain, active compounds read high
Outline: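 The screen exposed genetically defined yeast (cln2 rad14) to test compounds and scored growth inhibition relative to vehicle-treated controls.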

[17] = at 5.0 µM (retest, dose inferred, filed as 0.5)
[18] = at 50.0 µM (retest, dose inferred, filed as 5.0)

Measured: growth inhibition

O=C(NCCCNCCN1C(=O)c2cccc3cc([N+](=O)[O-])cc(c23)C1=O)c1cc(-c2ccccc2)nc2ccccc12
active: [1]; at 100.0 µM 98% | [2]; at 100.0 µM 96% | [4]; at 100.0 µM 99% | [5]; [18] 98% | [5]; at 50.0 µM 94.3% | [5]; at 100.0 µM 99% | [6]; [18] 86% | [6]; at 50.0 µM 91% | [6]; at 100.0 µM 99% | [7]; at 100.0 µM 99% | [8]; [18] 96% | [8]; at 50.0 µM 93.5% | [9]; at 100.0 µM 98% | [10]; [18] 97% | [10]; at 50.0 µM 93.3% | [10]; at 100.0 µM 98% | [11]; at 100.0 µM 99% | [12]; at 100.0 µM 99% | [13]; at 100.0 µM 98% | [14]; [18] 97% | [14]; at 50.0 µM 97.6% | [15]; at 100.0 µM 99%
inactive: [1]; at 1.2 µM -2% | [1]; at 3.7 µM 2% | [1]; at 11.0 µM 6% | [1]; at 33.0 µM 38% | [2]; at 1.2 µM 0% | [2]; at 3.7 µM -1% | [2]; at 11.0 µM -2% | [2]; at 33.0 µM -6% | [3]; at 1.2 µM 0% | [3]; at 3.7 µM 2% | [3]; at 11.0 µM 8% | [3]; at 33.0 µM 19% | [3]; at 100.0 µM 57% | [4]; at 1.2 µM -1% | [4]; at 3.7 µM 0% | [4]; at 11.0 µM -1% | [4]; at 33.0 µM 8% | [5]; at 1.2 µM -2% | [5]; at 3.7 µM 2% | [5]; [17] -11% | [5]; at 11.0 µM 8% | [5]; at 33.0 µM 64% | [6]; at 1.2 µM 0% | [6]; at 3.7 µM -1% | [6]; [17] -1% | [6]; at 11.0 µM 0% | [6]; at 33.0 µM 5% | [7]; at 1.2 µM -1% | [7]; at 3.7 µM -1% | [7]; at 11.0 µM 4% | [7]; at 33.0 µM 21% | [8]; [17] -2% | [9]; at 1.2 µM 1% | [9]; at 3.7 µM 3% | [9]; at 11.0 µM -4% | [9]; at 33.0 µM 10% | [10]; at 1.2 µM -4% | [10]; at 3.7 µM 0% | [10]; [17] -9% | [10]; at 11.0 µM 2% | [10]; at 33.0 µM 9% | [11]; at 1.2 µM -1% | [11]; at 3.7 µM -1% | [11]; at 11.0 µM -2% | [11]; at 33.0 µM -2% | [12]; at 1.2 µM -3% | [12]; at 3.7 µM 1% | [12]; at 11.0 µM 1% | [12]; at 33.0 µM 9% | [13]; at 1.2 µM -1% | [13]; at 3.7 µM 1% | [13]; at 11.0 µM 2% | [13]; at 33.0 µM 17% | [14]; [17] -1% | [15]; at 1.2 µM -3% | [15]; at 3.7 µM -2% | [15]; at 11.0 µM -1% | [15]; at 33.0 µM 10%

Cc1ccc2nc(-c3cccc([N+](=O)[O-])c3)oc(=O)c2c1
active: [6]; [18] 75% | [10]; [18] 75%
inactive: [1]; at 1.2 µM 3% | [1]; at 3.7 µM 6% | [1]; at 11.0 µM 1% | [1]; at 33.0 µM -4% | [1]; at 100.0 µM -10% | [2]; at 1.2 µM -7% | [2]; at 3.7 µM -3% | [2]; at 11.0 µM -6% | [2]; at 33.0 µM -15% | [2]; at 100.0 µM -20% | [3]; at 1.2 µM -12% | [3]; at 3.7 µM 12% | [3]; at 11.0 µM 18% | [3]; at 33.0 µM 15% | [3]; at 100.0 µM 27% | [4]; at 1.2 µM -29% | [4]; at 3.7 µM -25% | [4]; at 11.0 µM -25% | [4]; at 33.0 µM -26% | [4]; at 100.0 µM -18% | [5]; at 1.2 µM -21% | [5]; at 3.7 µM -19% | [5]; [17] 31% | [5]; at 11.0 µM -34% | [5]; at 33.0 µM -31% | [5]; [18] 62% | [5]; at 50.0 µM 14.2% | [5]; at 100.0 µM -30% | [6]; at 1.2 µM -57% | [6]; at 3.7 µM -57% | [6]; [17] 39% | [6]; at 11.0 µM -62% | [6]; at 33.0 µM -53% | [6]; at 50.0 µM 11.8% | [6]; at 100.0 µM -70% | [7]; at 1.2 µM -10% | [7]; at 3.7 µM -6% | [7]; at 11.0 µM -4% | [7]; at 33.0 µM -19% | [7]; at 100.0 µM -16% | [9]; at 1.2 µM 15% | [9]; at 3.7 µM 22% | [9]; at 11.0 µM 20% | [9]; at 33.0 µM 9% | [9]; at 100.0 µM 8% | [16]; [17] 43% | [16]; [18] 59% | [16]; at 50.0 µM 13.2% | [10]; at 1.2 µM -23% | [10]; at 3.7 µM -23% | [10]; [17] 33% | [10]; at 11.0 µM -24% | [10]; at 33.0 µM -5% | [10]; at 50.0 µM 53.7% | [10]; at 100.0 µM -36% | [11]; at 1.2 µM -22% | [11]; at 3.7 µM -19% | [11]; at 11.0 µM -26% | [11]; at 33.0 µM -32% | [11]; at 100.0 µM -24% | [12]; at 1.2 µM -6% | [12]; at 3.7 µM -2% | [12]; at 11.0 µM -17% | [12]; at 33.0 µM -17% | [12]; at 100.0 µM -14% | [13]; at 1.2 µM -20% | [13]; at 3.7 µM -16% | [13]; at 11.0 µM -19% | [13]; at 33.0 µM -18% | [13]; at 100.0 µM -11% | [14]; [17] 34% | [14]; [18] 67% | [14]; at 50.0 µM 14.7% | [15]; at 1.2 µM -14% | [15]; at 3.7 µM -4% | [15]; at 11.0 µM -19% | [15]; at 33.0 µM -28% | [15]; at 100.0 µM -42%
